According to the supplement of paper PMC10849652:
The full data set covers some 7,900 targets. This sample favours those with a hit. About 0.6% of all pairs of compound and target were hits. Values without a mark were called inactive.

Key:
Assay in all cases: log2 fold change, soluble protein after heating vs DMSO (PISA); higher = thermal stabilisation; K562 cells, 10 uM, 30 min; active = over 0.2 and 3.5 SD of the protein, either way, in both replicates (recomputed)
filanesib = compound: CON(C)C(=O)N1N=C(c2cc(F)ccc2F)S[C@@]1(CCCN)c1ccccc1 [filanesib]
Outline: (§1)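 K562 cells (2×10^6 cells/mL) were treated with 10 μM compound for 30 min, and aliquots were heated for 3 min over 48°C-58°C. Pooled aliquots were extracted in PBS with 0.5% NP-40 at 4°C, and the supernatant after 21,000xg for 90 min was measured by TMTpro 16plex LC-MS/MS with channel sums equalised. Reported thermal stability, relative to control samples and from duplicates, is a log2 fold change.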

zotarolimus = compound: CO[C@H]1C[C@@H]2CC[C@@H](C)[C@@](O)(O2)C(=O)C(=O)N2CCCC[C@H]2C(=O)O[C@H]([C@H](C)C[C@@H]2CC[C@H](n3cnnn3)[C@H](OC)C2)CC(=O)[C@H](C)/C=C(\C)[C@@H](O)[C@@H](OC)C(=O)[C@H](C)C[C@H](C)/C=C/C=C/C=C/1C [zotarolimus]
Outline: as §1

idasanutlin = compound: COc1cc(C(=O)O)ccc1NC(=O)[C@@H]1N[C@@H](CC(C)(C)C)[C@](C#N)(c2ccc(Cl)cc2F)[C@H]1c1cccc(Cl)c1F [idasanutlin]
Outline: as §1

alisertib = compound: COc1cc(Nc2ncc3c(n2)-c2ccc(Cl)cc2C(c2c(F)cccc2OC)=NC3)ccc1C(=O)O [alisertib]
Outline: as §1

[1] = compound: COc1cc2nc(-c3cc(F)ccc3O)nc(N[C@@H]3CNC[C@H]3C(C)(C)O)c2cc1OC
Outline: as §1

gefitinib = compound: COc1cc2ncnc(Nc3ccc(F)c(Cl)c3)c2cc1OCCCN1CCOCC1 [gefitinib]
Outline: as §1

[2] = compound: COc1cccc2cc(-c3nc([C@H]4CC[C@H](C(=O)O)CC4)n4ncnc(N)c34)[nH]c12
Outline: as §1

lapatinib = compound: CS(=O)(=O)CCNCc1ccc(-c2ccc3ncnc(Nc4ccc(OCc5cccc(F)c5)c(Cl)c4)c3c2)o1 [lapatinib]
Outline: as §1

pictilisib = compound: CS(=O)(=O)N1CCN(Cc2cc3nc(-c4cccc5[nH]ncc45)nc(N4CCOCC4)c3s2)CC1 [pictilisib]
Outline: as §1

[3] = compound: CS(=O)(=O)c1ccc(-c2cnc(N)c(C(=O)Nc3ccccc3)n2)cc1
Outline: as §1

[4] = compound: C[C@@H]1COCCN1C2=NC(=NC(=C2)C3(CC3)S(=O)(=O)C)C4=C5C=CNC5=CC=C4
Outline: as §1

[5] = compound: C[C@H](C1=CC=C(C=C1)C(=O)NC2=C3C=CNC3=NC=C2)N
Outline: as §1

duvelisib = compound: C[C@H](Nc1ncnc2nc[nH]c12)c1cc2cccc(Cl)c2c(=O)n1-c1ccccc1 [duvelisib]
Outline: as §1

gandotinib = compound: Cc1cc(Nc2cc(CN3CCOCC3)c3nc(C)c(Cc4ccc(Cl)cc4F)n3n2)n[nH]1 [gandotinib]
Outline: as §1

tozasertib = compound: Cc1cc(Nc2cc(N3CCN(C)CC3)nc(Sc3ccc(NC(=O)C4CC4)cc3)n2)n[nH]1 [tozasertib]
Outline: as §1

[6] = compound: Cc1cc(SCc2sc(-c3ccc(C(F)(F)F)cc3)nc2C)ccc1OCC(=O)O
Outline: as §1

ispinesib = compound: Cc1ccc(C(=O)N(CCCN)[C@@H](c2nc3cc(Cl)ccc3c(=O)n2Cc2ccccc2)C(C)C)cc1 [ispinesib]
Outline: as §1

[7] = compound: COC1=CC=C(C=C1)CN2C=CC3=C2C=C(C=C3)C(=O)NO
Outline: as §1

crizotinib = compound: C[C@@H](Oc1cc(-c2cnn(C3CCNCC3)c2)cnc1N)c1c(Cl)ccc(F)c1Cl [crizotinib]
Outline: as §1

doramapimod = compound: Cc1ccc(-n2nc(C(C)(C)C)cc2NC(=O)Nc2ccc(OCCN3CCOCC3)c3ccccc23)cc1 [doramapimod]
Outline: as §1

Sequence of UniProt Q96F85 (Q96F85 whole entry, looked up): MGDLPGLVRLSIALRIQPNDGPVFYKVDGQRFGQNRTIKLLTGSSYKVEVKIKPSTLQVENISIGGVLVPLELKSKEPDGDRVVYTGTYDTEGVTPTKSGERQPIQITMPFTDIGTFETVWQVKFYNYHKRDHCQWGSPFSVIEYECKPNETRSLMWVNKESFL
Sequence of UniProt P34810 (P34810 whole entry, looked up): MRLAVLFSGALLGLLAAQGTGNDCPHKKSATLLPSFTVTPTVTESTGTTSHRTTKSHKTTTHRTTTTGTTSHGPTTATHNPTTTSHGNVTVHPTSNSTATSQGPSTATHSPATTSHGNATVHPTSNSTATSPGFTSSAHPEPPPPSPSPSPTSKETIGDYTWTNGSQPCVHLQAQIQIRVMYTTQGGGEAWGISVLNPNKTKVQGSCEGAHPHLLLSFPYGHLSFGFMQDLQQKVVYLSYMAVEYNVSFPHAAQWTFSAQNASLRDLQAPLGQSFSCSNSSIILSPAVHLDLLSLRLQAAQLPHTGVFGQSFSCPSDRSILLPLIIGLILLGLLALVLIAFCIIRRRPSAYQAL
Sequence of UniProt P33552 (P33552 whole entry, looked up): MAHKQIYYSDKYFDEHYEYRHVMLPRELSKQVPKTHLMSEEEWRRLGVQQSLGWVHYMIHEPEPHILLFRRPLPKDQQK
Sequence of UniProt O60583 (O60583 whole entry, looked up): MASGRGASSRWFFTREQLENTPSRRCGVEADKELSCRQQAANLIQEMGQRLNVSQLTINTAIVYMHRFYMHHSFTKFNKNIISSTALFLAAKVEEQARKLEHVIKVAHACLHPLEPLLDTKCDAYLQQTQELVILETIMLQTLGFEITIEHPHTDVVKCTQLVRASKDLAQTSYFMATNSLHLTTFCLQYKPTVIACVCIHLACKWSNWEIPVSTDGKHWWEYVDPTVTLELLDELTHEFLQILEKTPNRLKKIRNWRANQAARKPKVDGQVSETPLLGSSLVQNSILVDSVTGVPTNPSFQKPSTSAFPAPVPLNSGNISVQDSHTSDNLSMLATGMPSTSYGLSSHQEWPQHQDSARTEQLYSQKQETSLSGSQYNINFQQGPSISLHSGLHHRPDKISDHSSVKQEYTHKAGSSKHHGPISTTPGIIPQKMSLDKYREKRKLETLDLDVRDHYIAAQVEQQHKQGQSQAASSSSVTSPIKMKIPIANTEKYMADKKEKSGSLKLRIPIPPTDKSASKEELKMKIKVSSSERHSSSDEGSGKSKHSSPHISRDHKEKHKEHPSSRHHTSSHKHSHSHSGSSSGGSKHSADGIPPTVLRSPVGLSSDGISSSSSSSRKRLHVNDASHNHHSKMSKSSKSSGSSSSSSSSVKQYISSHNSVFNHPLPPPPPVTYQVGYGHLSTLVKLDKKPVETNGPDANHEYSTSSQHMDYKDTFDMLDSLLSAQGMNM
Sequence of UniProt Q9BWU1 (Q9BWU1 whole entry, looked up): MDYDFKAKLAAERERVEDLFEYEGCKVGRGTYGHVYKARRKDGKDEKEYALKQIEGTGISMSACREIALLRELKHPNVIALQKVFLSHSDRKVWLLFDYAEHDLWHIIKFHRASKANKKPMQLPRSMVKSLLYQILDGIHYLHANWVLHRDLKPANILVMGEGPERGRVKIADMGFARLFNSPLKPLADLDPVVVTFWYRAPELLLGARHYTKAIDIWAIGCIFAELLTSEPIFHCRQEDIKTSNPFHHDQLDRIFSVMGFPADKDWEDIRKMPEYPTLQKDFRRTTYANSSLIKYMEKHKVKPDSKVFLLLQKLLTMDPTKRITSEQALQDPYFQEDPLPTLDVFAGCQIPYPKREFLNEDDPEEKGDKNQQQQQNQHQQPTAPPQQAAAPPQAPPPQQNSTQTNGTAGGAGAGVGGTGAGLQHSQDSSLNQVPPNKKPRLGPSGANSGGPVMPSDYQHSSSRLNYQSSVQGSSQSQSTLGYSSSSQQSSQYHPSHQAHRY
Sequence of UniProt Q15417 (Q15417 whole entry, looked up): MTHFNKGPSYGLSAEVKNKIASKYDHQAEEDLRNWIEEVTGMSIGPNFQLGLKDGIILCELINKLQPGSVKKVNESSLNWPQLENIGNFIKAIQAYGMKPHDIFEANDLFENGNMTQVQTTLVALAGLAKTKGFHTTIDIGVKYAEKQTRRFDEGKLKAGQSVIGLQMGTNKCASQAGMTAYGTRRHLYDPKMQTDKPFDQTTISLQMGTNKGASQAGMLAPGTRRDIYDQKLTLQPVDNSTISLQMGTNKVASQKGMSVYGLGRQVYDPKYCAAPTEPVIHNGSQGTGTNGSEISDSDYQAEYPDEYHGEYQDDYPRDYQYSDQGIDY
Sequence of UniProt P55210 (P55210 whole entry, looked up): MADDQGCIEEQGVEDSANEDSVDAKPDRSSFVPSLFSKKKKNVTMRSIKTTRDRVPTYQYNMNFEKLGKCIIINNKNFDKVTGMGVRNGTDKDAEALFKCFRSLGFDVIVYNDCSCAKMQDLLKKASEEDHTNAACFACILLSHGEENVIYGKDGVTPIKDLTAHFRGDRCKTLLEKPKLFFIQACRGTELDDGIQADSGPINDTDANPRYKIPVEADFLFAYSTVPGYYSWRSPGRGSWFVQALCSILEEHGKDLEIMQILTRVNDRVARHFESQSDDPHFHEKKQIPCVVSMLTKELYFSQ
Sequence of UniProt A8MTT3 (A8MTT3 whole entry, looked up): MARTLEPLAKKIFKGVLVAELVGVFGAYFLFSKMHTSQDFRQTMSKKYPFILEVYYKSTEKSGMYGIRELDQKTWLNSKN
Sequence of UniProt Q92828 (Q92828 whole entry, looked up): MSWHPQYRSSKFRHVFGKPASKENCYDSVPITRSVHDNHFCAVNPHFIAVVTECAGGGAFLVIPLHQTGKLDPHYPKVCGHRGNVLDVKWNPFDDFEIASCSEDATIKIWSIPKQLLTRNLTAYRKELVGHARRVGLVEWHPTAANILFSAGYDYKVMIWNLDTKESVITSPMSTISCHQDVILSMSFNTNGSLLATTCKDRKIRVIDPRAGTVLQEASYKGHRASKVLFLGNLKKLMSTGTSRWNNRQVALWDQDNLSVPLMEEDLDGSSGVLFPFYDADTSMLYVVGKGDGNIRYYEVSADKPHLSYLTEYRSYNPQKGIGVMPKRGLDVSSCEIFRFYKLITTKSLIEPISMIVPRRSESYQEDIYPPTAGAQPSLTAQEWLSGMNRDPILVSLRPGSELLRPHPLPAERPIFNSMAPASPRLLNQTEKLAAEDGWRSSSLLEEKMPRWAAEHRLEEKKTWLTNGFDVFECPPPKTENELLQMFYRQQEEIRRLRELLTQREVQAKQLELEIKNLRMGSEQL
Sequence of UniProt Q14194 (Q14194 whole entry, looked up): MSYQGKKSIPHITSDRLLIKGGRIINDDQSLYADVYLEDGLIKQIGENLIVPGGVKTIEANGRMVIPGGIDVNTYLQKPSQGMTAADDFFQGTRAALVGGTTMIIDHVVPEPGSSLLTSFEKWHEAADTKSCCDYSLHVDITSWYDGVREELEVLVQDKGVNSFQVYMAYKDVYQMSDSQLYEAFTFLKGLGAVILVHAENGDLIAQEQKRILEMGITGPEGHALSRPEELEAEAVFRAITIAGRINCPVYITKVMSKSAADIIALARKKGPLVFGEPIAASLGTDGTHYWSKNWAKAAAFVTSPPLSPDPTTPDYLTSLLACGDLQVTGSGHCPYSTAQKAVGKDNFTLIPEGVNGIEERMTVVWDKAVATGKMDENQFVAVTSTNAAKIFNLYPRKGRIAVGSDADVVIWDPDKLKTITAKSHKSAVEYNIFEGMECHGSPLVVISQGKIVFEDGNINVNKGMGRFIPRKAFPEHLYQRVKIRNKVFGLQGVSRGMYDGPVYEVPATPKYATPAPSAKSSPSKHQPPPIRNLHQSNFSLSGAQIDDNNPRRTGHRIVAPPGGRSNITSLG
Sequence of UniProt Q96GV9 (Q96GV9 whole entry, looked up): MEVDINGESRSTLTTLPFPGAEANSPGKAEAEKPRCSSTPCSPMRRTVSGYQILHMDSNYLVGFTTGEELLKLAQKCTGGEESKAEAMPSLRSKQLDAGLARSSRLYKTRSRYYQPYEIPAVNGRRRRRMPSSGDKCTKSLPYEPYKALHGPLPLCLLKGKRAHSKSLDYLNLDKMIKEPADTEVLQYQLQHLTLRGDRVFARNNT
Sequence of UniProt O14936 (O14936 whole entry, looked up): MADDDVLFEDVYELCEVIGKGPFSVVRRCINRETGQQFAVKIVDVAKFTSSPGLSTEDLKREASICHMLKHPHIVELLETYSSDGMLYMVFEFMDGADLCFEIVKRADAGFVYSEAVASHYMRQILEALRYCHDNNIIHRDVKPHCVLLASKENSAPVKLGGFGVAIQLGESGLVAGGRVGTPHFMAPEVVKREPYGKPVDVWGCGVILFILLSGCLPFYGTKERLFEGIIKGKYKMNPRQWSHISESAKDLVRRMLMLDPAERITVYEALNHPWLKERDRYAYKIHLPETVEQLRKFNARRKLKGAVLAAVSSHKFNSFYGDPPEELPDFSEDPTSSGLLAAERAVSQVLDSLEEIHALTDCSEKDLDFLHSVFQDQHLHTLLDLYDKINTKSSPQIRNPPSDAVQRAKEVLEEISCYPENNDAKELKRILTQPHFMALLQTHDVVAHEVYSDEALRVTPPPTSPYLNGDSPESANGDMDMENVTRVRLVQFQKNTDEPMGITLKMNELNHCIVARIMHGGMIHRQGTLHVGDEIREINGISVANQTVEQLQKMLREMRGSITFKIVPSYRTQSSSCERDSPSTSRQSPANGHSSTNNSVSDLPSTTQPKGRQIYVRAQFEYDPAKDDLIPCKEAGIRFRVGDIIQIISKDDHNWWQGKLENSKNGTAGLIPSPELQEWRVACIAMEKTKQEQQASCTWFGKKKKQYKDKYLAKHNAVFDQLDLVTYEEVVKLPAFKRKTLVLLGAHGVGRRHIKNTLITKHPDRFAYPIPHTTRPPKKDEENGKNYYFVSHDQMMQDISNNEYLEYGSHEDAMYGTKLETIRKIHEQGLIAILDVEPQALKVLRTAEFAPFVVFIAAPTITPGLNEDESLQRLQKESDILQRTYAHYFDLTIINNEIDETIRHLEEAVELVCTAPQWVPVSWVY

Target | log2 fold change (filanesib) | log2 fold change (zotarolimus) | log2 fold change (idasanutlin) | log2 fold change (alisertib) | log2 fold change [1] | log2 fold change (gefitinib) | log2 fold change [2] | log2 fold change (lapatinib) | log2 fold change (pictilisib) | log2 fold change [3] | log2 fold change [4] | log2 fold change [5] | log2 fold change (duvelisib) | log2 fold change (gandotinib) | log2 fold change (tozasertib) | log2 fold change [6] | log2 fold change (ispinesib) | log2 fold change [7] | log2 fold change (crizotinib) | log2 fold change (doramapimod)
CHPT1 (UniProt Q8WUD6) | -0.345 | -0.017 | -0.018 | -0.136 | -0.009 | 0.013 | -0.015 | 0.159 | -0.096 | 0.064 | -0.07 | 0.023 | 0.025 | 0.038 | -0.016 | 0.015 | -1.09 (active) | – | – | –
CDK19 (UniProt Q9BWU1) | 0.154 | -0.069 | -0.161 | 0.234 | 0.138 | -0.095 | -0.045 | -0.192 | 0.073 | 0.042 | 0.03 | 0.401 | -0.089 | -0.051 | -0.197 | 0.034 | 0.291 | – | – | –
CRTC3 (UniProt Q6UUV7) | 0.015 | -0.059 | – | 0.202 | -0.86 (active) | – | -0.107 | 0.078 | – | -0.004 | 0.177 | 0.071 | – | – | -0.121 | – | 0.129 | – | – | –
CCNDBP1 (UniProt O95273) | 0.016 | -0.102 | 0.063 | -0.012 | – | -0.33 (active) | 0.125 | – | 0.009 | 0.016 | – | 0.06 | 0.016 | -0.066 | 0.1 | 0.043 | -0.029 | – | – | –
CORO2A (UniProt Q92828) | -0.035 | -0.049 | -0.071 | 0.035 | -0.057 | -0.097 | -0.02 | -0.011 | -0.11 | -0.085 | – | 0.101 | 0.061 | 0.061 | -0.028 | 0.023 | -0.046 | – | – | –
CKS2 (UniProt P33552) | – | – | 0.193 | -0.029 | 0.184 | 0.093 | 0.14 | -0.036 | -0.666 | – | – | – | 0.01 | -0.272 | -0.094 | -0.038 | – | – | – | –
CNRIP1 (UniProt Q96F85) | – | – | – | 0.075 | 0.282 | 0.002 | -0.223 | 0.054 | – | – | 0.209 | – | – | – | – | – | -0.147 | – | – | –
CFAP47 (UniProt Q6ZTR5) | – | – | -0.496 | – | 0.031 | – | – | -0.106 | – | – | 0.099 | – | -0.027 | – | – | -0.302 | – | – | – | –
CEBPZOS (UniProt A8MTT3) | – | – | -0.021 | -0.014 | -0.085 | 0.004 | 0.098 | -0.037 | -0.045 | – | – | – | 0.055 | -0.189 | -0.031 | -0.013 | 0.016 | 0.111 | 0.26 (active) | 0.066
CA1 (UniProt E5RIF9) | – | – | – | – | – | – | – | – | – | – | -0.134 | – | 0.055 | – | -0.153 | -0.613 | – | – | – | –
CCNL1 (UniProt Q9UK58) | – | – | – | 0.119 | – | – | 0.167 | – | – | – | – | – | – | – | – | – | – | – | – | –
CRMP1 isoform 2 (UniProt Q14194) | 0.067 | -0.045 | 0.172 | – | – | -0.407 | – | – | 0.107 | 0.024 | – | 0.08 | 0.208 | -0.132 | -0.602 | -0.003 | – | – | – | –
CCNT2 (UniProt O60583) | 0.102 | – | 0.143 | 0.039 | -0.291 | 0.163 | -0.131 | 0.085 | 0.121 | -0.226 | -0.148 | – | -0.107 | -0.065 | -0.291 | 0.047 | -0.147 | – | – | –
CLN3 (UniProt Q13286) | – | -0.1 | – | 0 | 0.08 | -0.028 | 0.139 | -0.059 | – | – | 0.066 | 0.071 | 0.096 | – | -0.006 | -0.085 | -0.307 | 0.008 | -0.327 | -0.047
CASP7 isoform 3 (UniProt P55210) | – | – | – | – | – | 0.282 | – | – | 0.234 | – | 0.3 | – | -0.024 | -0.155 | – | -0.271 | – | – | – | –
CLCN5 isoform 2 (UniProt P51795) | – | -0.004 | – | – | – | 0.011 | – | – | – | – | – | -0.123 | 0.188 | -0.083 | 0.122 | -0.049 | -0.419 (active) | -0.011 | -0.321 | -0.03
COMMD3-BMI1 (UniProt R4GMX3) | -0.08 | -0.12 | 0.093 | – | 0.519 (active) | -0.029 | – | -0.445 | 0.135 | 0.074 | -0.031 | 0.019 | – | -0.011 | -0.048 | – | – | – | – | –
CNN3 (UniProt Q15417) | -0.006 | 0.005 | -0.04 | -0.031 | 0.111 | 0.026 | -0.026 | -0.032 | 0.04 | 0.044 | 0.075 | -0.066 | -0.02 | -0.1 | 0.069 | 0.15 | – | – | – | –
C5orf30 (UniProt Q96GV9) | – | – | 0.022 | – | -0.094 | – | – | -0.21 | – | – | 0.352 | – | – | – | -0.24 | – | – | – | – | –
CLASP2 (UniProt O75122) | – | 0.235 | 0.101 | -0.025 | 0.125 | 0.071 | 0.072 | 0.032 | – | – | – | 0.155 | – | – | – | – | -0.007 | 0.015 | -0.21 | 0.132
CD68 (UniProt P34810) | 0.05 | – | – | -0.126 | – | – | -0.025 | – | – | -0.016 | – | – | – | – | – | – | – | – | – | –
CAD (UniProt H7BZB3) | – | – | -0.006 | – | – | – | – | – | – | – | – | – | – | – | – | – | – | – | – | –
CASK (UniProt O14936) | – | – | -0.031 | – | – | – | – | – | – | – | – | – | 0.049 | – | – | -0.039 | – | 0.046 | – | 0.034
CD84 (UniProt Q9UIB8) | -0.009 | -0.194 | -0.082 | – | – | – | – | – | – | 0.049 | -0.201 | -0.149 | 0.036 | – | -0.055 | 0.056 | – | – | – | –
